About 83,000 compounds went through this panel and 20% of them were active in at least one assay; those are over-represented in the sample as a whole.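 The test compound was applied at a single concentration to cells in 96-well plates for 48 hours, and percent growth was recorded.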 Unmarked numbers belong to inactive results. The source made the active and inactive calls. Rule for the calls: active = growth percent below 10; inactive = the rest.
Columns and labels:
Test in all cases: NCI-60 one-dose screen, 48 h (100 = growth as untreated, 0 = no growth, -100 = all killed)
Conditions in all cases: 10 µM unless noted
NCI-H23 lung = test system: NCI-H23 lung
NCI-H226 lung = test system: NCI-H226 lung
NCI-H322M lung = test system: NCI-H322M lung
HOP-62 NSCLC = test system: HOP-62 NSCLC
NCI-H460 lung = test system: NCI-H460 lung
A549/ATCC NSCLC = test system: A549/ATCC NSCLC
786-0 renal = test system: 786-0 renal
COLO 205 colon = test system: COLO 205 colon
DU-145 prostate = test system: DU-145 prostate
K-562 leukemia = test system: K-562 leukemia
MALME-3M melanoma = test system: MALME-3M melanoma
MDA-MB-231 breast = test system: MDA-MB-231 breast
RXF 393 renal = test system: RXF 393 renal
SF-268 CNS = test system: SF-268 CNS
SF-295 CNS = test system: SF-295 CNS
SF-539 CNS = test system: SF-539 CNS
UACC-257 melanoma = test system: UACC-257 melanoma
M14 melanoma = test system: M14 melanoma

Structure (SMILES) | growth (NCI-H23 lung) | growth (NCI-H226 lung) [%] | growth (NCI-H322M lung) [%] | growth (HOP-62 NSCLC) | growth (NCI-H460 lung) | growth (A549/ATCC NSCLC) [%] | growth (786-0 renal) | growth (COLO 205 colon) | growth (DU-145 prostate) [%] | growth (K-562 leukemia) | growth (MALME-3M melanoma) [%] | growth (MDA-MB-231 breast) | growth (RXF 393 renal) | growth (SF-268 CNS) [%] | growth (SF-295 CNS) | growth (SF-539 CNS) [%] | growth (UACC-257 melanoma) | growth (M14 melanoma)
COc1cc(-c2nn(-c3ccc(NC(=O)c4ccc(Cl)c(Cl)c4)cc3)cc2-c2ccncc2)ccc1Cl | 77.8% | 88.3 | 101 | 52.7% | 48.3% | 68.3 | -34.5% (active) | 52.6% | 82 | 17% | 111 | 54.9% | -55.1% (active) | 67.6 | -42.3% (active) | 47.7 | 110% | 62.3%
N#Cc1c2cccnc2c2nnc3cc(Cl)c(Cl)cc3n12 | -20.2% (active) | 79.6 | 44.5 | 26.1% | 34.2% | 83 | 81.2% | 85.8% | 36.4 | 5.64% (active) | 25.6 | 2.64% (active) | -3.12% (active) | 16.8 | 80.8% | 35.1 | 73.1% | 78.1%
CC(O)CN(CC(C)O)N(CC(C)O)CC(C)O (configuration not stated) | 108% | 97.5 | 107 | 101% | 106% | 95.5 | 99.5% | 109% | 111 | 108% | 108 | 105% | 105% | 110 | 101% | 105 | 90.5% | 100%
O=C(Nc1ccc(-n2cc(-c3ccncc3)c(-c3ccc(Cl)c(O)c3)n2)cc1)Nc1cc(C(F)(F)F)cc(C(F)(F)F)c1 | 15.4% | 42 | 41.9 | 14% | 5.79% (active) | 17.6 | -60.1% (active) | -55.2% (active) | 36.4 | 17.6% | 12 | 21.5% | -11.2% (active) | 25.9 | -5.6% (active) | 30.3 | 8.73% (active) | 6.9% (active)
CCCCCCCCCCCCOC(=N)N(C)C | 107% | 96.2 | 95 | 97% | 99.8% | 91.7 | 96.8% | 100% | 112 | 96.3% | 88.9 | 104% | 112% | 101 | 98.4% | 99.4 | 92.2% | 106%
CC(O)CN(CCO)CCN(CCO)CC(C)O (configuration not stated) | 111% | 99.3 | 103 | 110% | 109% | 102 | 94.6% | 115% | 106 | 107% | 106 | 115% | 93% | 107 | 94.2% | 94.8 | 108% | 106%
CCCCCCC(C)N(CC(C)(C)O)C(=O)c1ccc([N+](=O)[O-])cc1 (configuration not stated) | 99.2% | 95.2 | 91.1 | 87.3% | 105% | 104 | 94.5% | 99.6% | 101 | 85.1% | 95.8 | 106% | 100% | 110 | 88.6% | 108 | 106% | 
COC(=O)c1cc(O)c2cc3c(cc2c1-c1cc(OC)c(OC)c(OC)c1)OCO3 | 49.9% | 50.6 | 59.9 | 28% | 14.7% | 45.1 | 29.6% | 5.08% (active) | 40.6 | 15.4% | 48.3 | 40.2% | -31.3% (active) | 47.8 | 26.3% | 13.3 | 60.1% | 19%
Nc1nc(-c2cccc(Br)c2)cc(-c2cc3ccccc3oc2=O)n1 | 96.1% | 91.5 | 115 | 90.9% | 103% | 97.2 | 105% | 113% | 111 | 104% | 123 | 104% | 110% | 100 | 131% | 110 | 106% | 103%
O=c1c2c(c3ccccc3n1-c1ccccc1)NC(=S)NC2c1ccc(Cl)cc1 (configuration not stated) | 26.7% | 65 | 45.1 | 29.3% | 2.25% (active) | 31.7 | 18.6% | 67.2% | 47.2 | 43.1% | 39.2 | 50.5% | 46.3% | 43.5 | 25.9% | 21.2 | 44.1% | 29.1%
O=C(NCCO)C(F)(F)F | 109% | 111 | 105 | 104% | 109% | 98.4 | 93.9% | 110% | 109 | 105% | 95.6 | 107% | 108% | 102 | 95.5% | 93.5 | 99.3% | 101%
O=C(Nc1ccc(-n2cc(-c3ccncc3)c(-c3ccc(Cl)c(O)c3)n2)cc1)c1cc(Cl)cc(Cl)c1 | 60.3% | 111 | 60.4 | 22.2% | 14.1% | 41.4 | -39% (active) | 72.9% | 72.8 | 13.9% | 24.7 | 24.2% | -69% (active) | 74.5 | -61.6% (active) | 26 | 54.7% | -49.1% (active)
O=CN/N=C/c1ccc(Cl)c([N+](=O)[O-])c1 | 26.5% | 35.4 | 28.6 | 20.8% | 8.54% (active) | 14.5 | 31.6% | 26% | 24.5 | 15.4% | 30 | 43.9% | 40.1% | 21.5 | 3.88% (active) | 22.2 | 18.2% | 29%
COc1cccc(-c2cc(-c3cc4ccccc4oc3=O)nc(N)n2)c1 | 101% | 91.2 | 123 | 97.7% | 102% | 95 | 101% | 108% | 112 | 99% | 121 | 90.4% | 108% | 101 | 125% | 132 | 108% | 
CCOC(=O)c1csc(-c2ccc(COC(=O)c3ccccc3)o2)n1 | 108% | 104 | 93.2 | 99.5% | 109% | 99.7 | 102% | 114% | 130 | 102% | 95.8 | 107% | 106% | 118 | 84.4% | 107 |  | 
CC(=O)Nc1nc(C)c(C(=O)NNS(=O)(=O)c2ccccc2)s1 | 109% | 112 | 99.4 | -98.9% (active) | 110% | 103 | 92.6% | 119% | 135 | 149% | 96.5 | 107% | 110% | 117 | 132% | 101 | 103% | 97.6%
O=C1C(Br)=CC2C1C1C3CCC3C2(Br)C12OCCO2 (configuration not stated) | 65.8% | 59.6 | 54.5 | 47.2% | 22.6% | 33.2 | 42.8% | 38.9% | 19.7 | 15.8% | 46 | 51.7% | 18.4% | 25.6 | 31.4% | 14.5 | 54% | 44.4%

From PubChem BioAssay (NCI)
